Laboratory results: PMC4336329 (PLoS ONE, 2015)
The whole screen tested about 310,000 compounds, of which about 14,000 (4.5%) showed an effect of 50% or more. The effect is printed as a negative number. The sample holds strong results, similar compounds and a random draw of the others, so the mix is not that of the screen.

target: human ether-à-go-go-related gene (hERG) potassium channel (human, UniProt Q12809); experiment: primary screen, population patch clamp on CHO cells stably expressing hERG; higher = less effect of the substance
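Further: peak tail current of the secondary pulse compared with the same well before compound.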

Sequence of human ether-à-go-go-related gene (hERG) potassium channel (Q12809 whole entry, looked up): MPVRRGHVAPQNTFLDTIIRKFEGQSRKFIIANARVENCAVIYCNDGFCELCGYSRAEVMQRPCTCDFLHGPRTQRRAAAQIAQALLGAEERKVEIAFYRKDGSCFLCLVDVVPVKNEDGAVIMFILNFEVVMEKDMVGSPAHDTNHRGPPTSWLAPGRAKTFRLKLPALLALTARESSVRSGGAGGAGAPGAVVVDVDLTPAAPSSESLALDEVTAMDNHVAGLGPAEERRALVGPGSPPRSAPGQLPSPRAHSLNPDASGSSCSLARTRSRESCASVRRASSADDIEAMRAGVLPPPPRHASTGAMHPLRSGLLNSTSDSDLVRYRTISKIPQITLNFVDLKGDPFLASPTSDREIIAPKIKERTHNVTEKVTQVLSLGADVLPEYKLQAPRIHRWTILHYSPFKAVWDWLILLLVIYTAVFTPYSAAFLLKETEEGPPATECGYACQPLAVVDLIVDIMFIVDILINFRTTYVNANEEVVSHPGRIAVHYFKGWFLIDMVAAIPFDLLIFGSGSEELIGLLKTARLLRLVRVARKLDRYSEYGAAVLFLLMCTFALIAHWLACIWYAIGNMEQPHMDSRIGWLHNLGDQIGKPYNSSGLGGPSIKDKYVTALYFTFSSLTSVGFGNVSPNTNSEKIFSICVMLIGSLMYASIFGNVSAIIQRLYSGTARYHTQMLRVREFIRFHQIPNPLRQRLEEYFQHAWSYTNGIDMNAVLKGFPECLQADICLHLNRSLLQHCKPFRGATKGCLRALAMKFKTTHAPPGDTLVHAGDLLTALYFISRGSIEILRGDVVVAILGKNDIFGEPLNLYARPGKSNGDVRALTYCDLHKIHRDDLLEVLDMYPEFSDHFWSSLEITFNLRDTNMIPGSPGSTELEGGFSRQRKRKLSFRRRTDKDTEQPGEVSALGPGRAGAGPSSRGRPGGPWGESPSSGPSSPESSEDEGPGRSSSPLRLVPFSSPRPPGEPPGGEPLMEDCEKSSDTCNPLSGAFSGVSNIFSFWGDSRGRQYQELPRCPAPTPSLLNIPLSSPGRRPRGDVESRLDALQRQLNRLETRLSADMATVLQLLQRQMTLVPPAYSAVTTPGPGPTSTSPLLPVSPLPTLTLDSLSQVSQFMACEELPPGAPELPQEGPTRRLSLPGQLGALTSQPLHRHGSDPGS

Row | Structure (SMILES) | hERG current change (%, negative = inhibition) at 10uM [%]
1 | COC(=O)c1cc(S(=O)(=O)NCC2CCN(CCc3cccs3)CC2)c[nH]1 | -51.1
2 | CCCOc1ccccc1C1NC(=O)NC(C)=C1C(=O)OCc1ccccc1 (stereo not shown) | 6.23
3 | CC(C(=O)OCC(=O)Nc1ccc2c(c1)OCO2)N1C(=O)c2ccccc2C1=O (stereo not shown) | -12.4
4 | O=C(NC1CCCCC1)C(c1ccc2ncccc2c1)N(Cc1ccc(F)cc1)C(=O)c1cccs1 (stereo not shown) | -22
5 | Cc1nc2ccccc2nc1Nc1cccc(Cl)c1 | 9.24
6 | CN(C)S(=O)(=O)c1cccc(NC(=O)Cn2cc(C(F)(F)F)cc(Cl)c2=O)c1 | 3.98
7 | COc1ccc(S(=O)(=O)N2CCN(CC(=O)Nc3cccc(F)c3)CC2)cc1 | -54.1
8 | CCC1C(=O)NCCN1C(=O)c1ccc2nc(Cc3cccc(Cl)c3)oc2c1 (stereo not shown) | -18.6
9 | COc1ccc(CNC(=S)N/N=C(/C)c2ccccc2)cc1 | -6.47
10 | Cc1ccc(CC(=O)Nc2ccc([N+](=O)[O-])cc2C)cc1 | 0.803
11 | Cc1ccc(N(Cc2ccc(C(=O)NCCSc3ccccn3)cc2)S(C)(=O)=O)cc1C | -4.82
12 | CCN(c1ccc(OC)cc1)S(=O)(=O)N1CCCC(C(=O)NCc2cccc(C)c2)C1 (stereo not shown) | -26.5
13 | COc1ccc(Nc2nc(N)nc(COc3ccc(OC)cc3)n2)cc1 | 4.75
14 | COC(=O)c1oc2ccc(Br)cc2c1NC(=O)CCCN1C(=O)c2ccccc2C1=O | 17.1
15 | CC1CC(C)CN(S(=O)(=O)c2ccc3c(c2)oc(=O)n3CC(=O)NCc2cccnc2)C1 (stereo not shown) | -17.2
16 | O=C(CS(=O)(=O)c1ccc(F)cc1)N1CCN(c2ccccc2)CC1 | -42.4
17 | CCC1(c2ccccc2)NC(=O)N(CC(=O)Nc2ccc3c(c2)OCO3)C1=O (stereo not shown) | -6.09
18 | COc1ccc(-c2nc(SC(CC(=O)NCCN3CCOCC3)c3cccs3)n[nH]2)cc1 (stereo not shown) | 1.08
19 | Cc1ccc(Cl)cc1NC(=S)N(CCCN1CCN(C)CC1)Cc1cccs1 | -61.7
20 | O=C(Nc1cccc(Cl)c1)N1CCN2C(=O)c3ccccc3C12c1ccccc1 (stereo not shown) | -24.3
21 | CCN(CC)c1ccc(-c2sc(Nc3ccccc3)n[n+]2-c2ccc(F)cc2)cc1.[Cl-] | -71.6
22 | Cn1c(=O)n(C)c2cc([N+](=O)[O-])c(N3CCN(C(=O)c4ccc(Cl)cc4)CC3)cc21 | -65.9
23 | Cc1cc(Cl)ccc1OCC(=O)N/N=C/c1ccncc1 | -14.9

Row | Structure (SMILES) | hERG current change (%, negative = inhibition) at 10uM [%]
24 | CCN(C(=O)COC(=O)c1cccnc1Nc1cccc(C(F)(F)F)c1)C1CCS(=O)(=O)C1 (stereo not shown) | -51
25 | CCOc1ccccc1NC(=O)c1sc2nc(C)nc(N3CCOCC3)c2c1C | -14.4
26 | CCOC(=O)c1sc(NC(=O)CCN2CC(C)OC(C)C2)c(C(=O)OCC)c1C.O=C(O)C(=O)O (stereo not shown) | 13.9
27 | Nc1nnc(SCC(=O)Nc2cccc(S(=O)(=O)N3CCOCC3)c2)s1 | 24.1
28 | Cc1cc(C)c(NC(=O)c2cccc3c2C(=O)N(C2CCCCC2)C3)c(C)c1 | -11
29 | O=C(O)C(Cc1ccccc1)N1C(=O)CCC1=O (stereo not shown) | 14.4
30 | O=C(Cc1c(F)cccc1Cl)NC1CCN(Cc2ccccc2)CC1 | -0.715
31 | COc1ccc(-c2csc(NC(=O)c3ccc(OCC(=O)N4CCOCC4)c(OC)c3)n2)cc1OC | -27.6
32 | COc1ccc(Cl)cc1S(=O)(=O)N1CCC(C(=O)NCc2ccccn2)CC1 | -7.12
33 | COc1ccc([N+](=O)[O-])cc1N(CC(O)CN(CC(C)C)CC(C)C)S(=O)(=O)c1ccc(C)cc1.Cl (stereo not shown) | -13.7
34 | CN(C)S(=O)(=O)c1ccc(NC(=O)C2CC(=O)N(Cc3ccccc3Cl)C2)cc1 (stereo not shown) | -0.379
35 | CNC(=S)N/N=C/c1cc(C)ccc1C | 20.7
36 | CCOC(=O)[C@@H]1[C@H]2COc3ccc(Br)cc3[C@@H]2N2C(=O)N(c3ccc(C)cc3)C(=O)[C@]12C | 5.6
37 | CCN(CC)CCN1C(=O)c2ccccc2NC1c1ccc(F)cc1 (stereo not shown) | -64.3
38 | COc1ccc(-n2c(Cc3cccn3C)nnc2SCC(=O)Nc2cc(C)cc(C)c2)cc1 | -52.4
39 | Cc1c(NC(=O)c2ccccc2)c(=O)n(-c2ccccc2)n1C | -3.48
40 | CC(c1ccco1)N(C(=O)c1ccccc1NS(=O)(=O)c1ccc(Cl)c([N+](=O)[O-])c1)c1ccccn1 (stereo not shown) | -6.14
41 | COC(=O)c1c(NC(=O)c2cccc(S(=O)(=O)N3CCN(C)CC3)c2)sc(C)c1C | 13.4
42 | O=C(COc1coc(CN2CCc3ccccc3C2)cc1=O)Nc1cccc([N+](=O)[O-])c1 | 2.89
43 | CC(C)CNC(=S)N1CCC(NC(=O)c2ccco2)CC1 | -65.7
44 | CC(C)Cc1cc(C(=O)N2CCN(C(c3ccccc3)c3ccccc3)CC2)no1 | 0.0803
45 | O=C(COC(=O)CC1CC2CCC1C2)Nc1ccc(F)cc1 (stereo not shown) | -22.4
46 | COc1ccc(CCNC(=O)C2CCN(C(=O)c3ccc(Cl)cc3)CC2)cc1 | -12.8

Row | Structure (SMILES) | hERG current change (%, negative = inhibition) at 10uM [%]
47 | O=C(CSc1nncn1-c1ccccc1)Nc1ccc(N2CCOCC2)cc1 | 3
48 | CCCOc1ccc(C2C(C(=O)c3cc4ccccc4o3)=C(O)C(=O)N2c2cc(C)on2)cc1OC (stereo not shown) | 25.3
49 | COc1ccc(O)c(CN2CCCC(N3CCN(c4ccc(F)cc4)CC3)C2)c1 (stereo not shown) | -59.7
50 | COC(=O)/C=C1/SC(=NC(=O)c2ccccc2)NC1=O | -13.9
51 | O=C(Nc1ccncc1)c1cccc(S(=O)(=O)N2CCOCC2)c1 | -58.4
52 | COc1ccc(CN2CCN(C(C)C(=O)N3CCc4ccccc43)CC2)cc1OC (stereo not shown) | -74
53 | CN(C)CCN(Cc1ccco1)C(=O)c1oc2ccccc2c1NC(=O)COc1ccccc1 | -88.7
54 | O=C(C1CCN(c2nnc(-n3cccc3)s2)CC1)N1CCc2ccccc2C1 | -60.3
55 | COc1ccc(CNC(=O)Cn2nnc(-c3ccc(NC(=O)C4CCCCC4)cc3)n2)cc1 | 14
56 | COc1ccc(N2CCN(CC(O)COc3cc(C)ccc3C)CC2)cc1.Cl (stereo not shown) | -33.8
57 | COC(=O)/C=C1\C(=O)N(c2nc3ccc(OC)cc3s2)C(=S)N1c1ccc(F)cc1 | -7.23
58 | O=C(CSc1nnc2ccc(-c3ccccn3)nn12)NCCc1ccccc1 | -6.49
59 | O=C(c1cccs1)N1CCN(c2cccc(Cl)c2)CC1 | -16.5
60 | COC(=O)c1ccc(OCC(O)CN2CCN(C(=O)c3ccco3)CC2)cc1.O=C(O)C(=O)O (stereo not shown) | -25.3
61 | COc1cccc(OC)c1C(=O)OCC(=O)N(c1ccccc1)C1CCCCC1 | -4.4
62 | O=S(=O)(c1cccc2cccnc12)N1CCN(Cc2ccccc2)CC1 | -0.188
63 | COc1ccc(C)cc1N(C(=O)COc1cccc(F)c1)c1nc2ccccc2s1 | -27.2
64 | Cc1cccc(N2CCN(C(=O)c3nn(C)c4c3CS(=O)(=O)c3ccccc3-4)CC2)c1C | -33.4
65 | COc1cc(NC(=O)CN2CCCCCC2)cc(OC)c1 | 5.28
66 | O=C(NC1C2CC3CC(C2)CC1C3)c1ccc2c(c1)OCO2 (stereo not shown) | -5.92
67 | Cc1nc2ccccc2n1C1CCN(CC(=O)Nc2ccccc2Br)CC1 | -25
68 | COc1cccc(C(=O)C2CCCN(Cc3cccc(-n4cccn4)c3)C2)c1 (stereo not shown) | -64.5
69 | Fc1ccc(NC(=S)NC2CC3CCC(C2)N3Cc2ccco2)cc1 (stereo not shown) | -12.6

Row | Structure (SMILES) | hERG current change (%, negative = inhibition) at 10uM [%]
70 | COC(=O)c1ccccc1NC(=O)c1ccc2c(c1)OCCO2 | 1.86
71 | Cc1cc(N2CCCC(C(=O)Nc3cccc(Cl)c3)C2)n2ncnc2n1 (stereo not shown) | -38
72 | COc1ccc(C(=O)n2nc(-c3ccco3)nc2SC)cc1OC | 3.41
73 | COCc1ccc(C(=O)N2CCC(CCC(=O)Nc3cccc(C)c3)CC2)s1 | -15.1
74 | Cc1sc2ncn(CC(=O)N3CCN(c4ccc(F)cc4)CC3)c(=O)c2c1S(=O)(=O)N1CCOCC1 | -64.3
75 | COCCCN(C(C)=O)c1nc(-c2ccccc2)cs1 | -23.4
76 | CC(C)CCNC(=O)C(c1ccco1)N(CCCO)C(=O)Cn1nnc(-c2ccc(F)cc2)n1 (stereo not shown) | -20.2
77 | CCCCCc1cc(=O)oc2c(C(CCN3CCCC(C)C3)c3ccc(OC)cc3)c(OC)cc(OC)c12 (stereo not shown) | -27.8
78 | Cc1cc(CN(C)Cc2ccc(OCC(O)CN(C)Cc3ccccc3)cc2)on1 (stereo not shown) | -4.84
79 | COc1ccc(C(=O)N/C(=C\c2cn(C)c3ccccc23)C(=O)N2CCN(C)CC2)cc1OC | -3.26
80 | CCc1cccc(NC(=O)c2ccc3c(=O)n4c(nc3c2)CCCCC4)c1 | -76.6
81 | CN1CCN(C2=Nc3ccccc3Oc3ccc(Cl)cc32)CC1.O=C(O)CCC(=O)O | -6.25
82 | CC(=O)N1N=C(c2cccc([N+](=O)[O-])c2)OC1c1ccccc1Cl (stereo not shown) | -25.8
83 | O=C(Nc1cccc(C(=O)O)c1)/C(=C\c1ccc2c(c1)OCO2)NC(=O)c1ccc(Br)cc1 | 17.9
84 | O=Cc1c(Sc2ccccc2)nc2ccccn2c1=O | -0.892
85 | COc1ccc2[nH]c3c(NCCN4CCCCC4)ncnc3c2c1 | -55.9
86 | CC(=O)Nc1ccc(C(=O)N/N=C/c2ccncc2)cc1 | 0.536
87 | O=C(NCCS(=O)(=O)c1ccc(Br)cc1)c1ccc(Cl)cc1 | -2.62
88 | Cc1ccc(S(=O)(=O)NCc2ccc(C(=O)NCCCN3CCN(C)CC3)cc2)cc1 | 19.3
89 | CC(C)CSc1nsc(N)n1 | 23.1
90 | O=C(c1ccco1)N(CCC(c1ccccc1)c1ccco1)Cc1ccccc1 (stereo not shown) | -14.8
91 | Clc1cccc(CN2CCc3c([nH]c4ccccc34)C2)c1Cl | -8.21
